Experimental data taken from article PMC4336329 (PLoS ONE, 2015).
The whole screen tested about 310,000 compounds, of which about 14,000 (4.5%) showed an effect of 50% or more. Effects have a minus sign here. Shown is part of a subset that was picked to be rich in strong results.

The compounds below were run against human ether-à-go-go-related gene (hERG) potassium channel (human, UniProt Q12809) (assay: primary screen, population patch clamp on CHO cells stably expressing hERG; higher = less effect of the substance).
Sequence of human ether-à-go-go-related gene (hERG) potassium channel (Q12809 whole entry, looked up): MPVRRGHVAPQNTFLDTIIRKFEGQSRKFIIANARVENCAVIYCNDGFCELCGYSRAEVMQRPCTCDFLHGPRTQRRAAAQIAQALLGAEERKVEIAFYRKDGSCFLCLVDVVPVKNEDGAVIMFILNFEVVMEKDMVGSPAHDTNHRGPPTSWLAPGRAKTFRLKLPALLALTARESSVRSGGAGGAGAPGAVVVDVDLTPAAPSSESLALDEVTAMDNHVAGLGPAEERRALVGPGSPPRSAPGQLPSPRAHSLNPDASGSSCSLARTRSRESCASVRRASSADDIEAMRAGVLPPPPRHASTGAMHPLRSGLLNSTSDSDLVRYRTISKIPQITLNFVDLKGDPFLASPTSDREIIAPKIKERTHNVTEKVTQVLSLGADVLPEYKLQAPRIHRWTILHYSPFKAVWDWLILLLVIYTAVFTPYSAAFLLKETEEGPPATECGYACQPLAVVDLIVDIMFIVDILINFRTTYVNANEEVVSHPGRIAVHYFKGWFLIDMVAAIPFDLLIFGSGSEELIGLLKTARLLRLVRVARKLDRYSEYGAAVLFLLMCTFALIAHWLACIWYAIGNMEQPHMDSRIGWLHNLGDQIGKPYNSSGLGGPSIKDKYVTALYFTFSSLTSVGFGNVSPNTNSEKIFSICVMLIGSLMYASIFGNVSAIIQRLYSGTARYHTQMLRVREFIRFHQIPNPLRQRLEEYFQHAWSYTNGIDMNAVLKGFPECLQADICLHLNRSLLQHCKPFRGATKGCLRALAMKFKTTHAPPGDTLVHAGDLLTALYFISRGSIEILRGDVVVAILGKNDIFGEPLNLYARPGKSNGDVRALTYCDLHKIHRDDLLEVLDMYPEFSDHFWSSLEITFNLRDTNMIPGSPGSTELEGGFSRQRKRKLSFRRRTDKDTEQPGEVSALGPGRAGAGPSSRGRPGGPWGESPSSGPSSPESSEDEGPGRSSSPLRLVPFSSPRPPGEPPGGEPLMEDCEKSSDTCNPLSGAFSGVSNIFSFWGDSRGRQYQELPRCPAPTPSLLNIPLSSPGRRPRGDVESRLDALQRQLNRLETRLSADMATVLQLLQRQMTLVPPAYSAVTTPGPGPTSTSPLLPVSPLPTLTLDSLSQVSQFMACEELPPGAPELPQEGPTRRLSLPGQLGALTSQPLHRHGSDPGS
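Further: peak tail current of the secondary pulse compared with the same well before compound.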

Row | SMILES | hERG current change (%, negative = inhibition) at 10uM [%]
1 | NC(=O)CCC(=O)N1CCCC(C(=O)c2ccc3c4c(cccc24)CC3)C1 (stereo not shown) | 2.05
2 | Cc1ccc(NC(=O)CCSc2nnc3ccccn23)cc1 | 2.6
3 | O=C(NCCSCc1ccc(Cl)cc1)c1cccs1 | -63.7
4 | O=C(NC1CCCCCC1)c1cc2c(=O)n3ccccc3nc2s1 | 0.251
5 | CCCN(CCC)CCCNC(=O)c1cn(CC)c2ccc(S(=O)(=O)N3CCOCC3)cc2c1=O | 12.8
6 | CCO[C@H]1OC(C(=O)N2CCOCC2)=C[C@@H](C2CC2)[C@@H]1CCCO | 19.9
7 | COc1ccc(C(=O)NC2CC(C)(C)Cc3c2cnn3-c2ccccc2)c(OC)c1 (stereo not shown) | -2.5
8 | Cl.O=C(OCCN1CCOCC1)c1ccc(Cl)cc1Cl | -0.913
9 | Cc1c(C)n(-c2ccccc2)c2ncnc(NCCN(C)C)c12 | -4.04
10 | COc1cc(C2(c3ccc(O)c(OC)c3)C(=O)N(C)c3ccc(Br)cc32)ccc1O | -52.6
11 | CC1CC(C)CN(CCCNC(=O)CN2C(=O)c3cccnc3Oc3ccc(Cl)cc32)C1 (stereo not shown) | -30.7
12 | O=[N+]([O-])c1ccc2c3n([n+]([O-])c2c1)CCN=C3c1ccc(Cl)cc1 | -29.6
13 | CCOC(=O)C1CCCN(C(=O)c2cc(S(=O)(=O)N3CCCCCC3)ccc2OC)C1 (stereo not shown) | -17.4
14 | CC(=O)N1CCN(c2ccccc2NC(=O)c2ccc(Br)o2)CC1 | -54.4
15 | CC1CCN(CCOc2ccccc2-c2ccccc2)CC1.O=C(O)C(=O)O | -58.6
16 | CC(=O)c1c(-c2ccc(C)cc2)nc2c3ccccc3ccn12 | 10.2
17 | COc1cccc(C(=O)Nc2ccc(N3CCN(C(=O)c4cccs4)CC3)cc2)c1 | -19.7
18 | O=C(CCN1C(=O)C2C3C=CC(C3)C2C1=O)N1CCN(c2cccc(Cl)c2)CC1 (stereo not shown) | -38.4
19 | COc1ccc2c(C)nc(Nc3nc(-c4ccccc4)cc(=O)[nH]3)nc2c1 | 2.47
20 | C=CCN1C(=O)CSc2ccc(C(=O)NCc3ccc(F)cc3)cc21 | -21.3
21 | Cc1cccc(-n2c(SCC(=O)Nc3nonc3C)nnc2-c2ccoc2C)c1 | -78.9
22 | COc1cc2c(c(OC)c1OC)-c1ccc(O)c(=O)cc1C(NC(C)=O)CC2 (stereo not shown) | 13.7

Row | SMILES | hERG current change (%, negative = inhibition) at 10uM [%]
23 | Cc1ccc(CN2C(=O)CNC2=S)cc1 | 9.68
24 | Nc1cc(N)cc(C(=O)Nc2ccc3c(c2)C(=O)NC3=O)c1 | 12.1
25 | Cc1cc(C)nc(/N=C(\N)Nc2ccc3c(c2)OCCO3)n1 | 6.67
26 | O=C(NCCO)/C(=C\c1ccco1)NC(=O)c1ccco1 | 1.44
27 | CC(C)c1nc(CNC(=O)C2CCC(=O)N(CCc3ccc(Cl)cc3)C2)no1 (stereo not shown) | -27.6
28 | N#CCCn1cc(C(=O)Nc2ccc(F)cc2)c(-c2ccc([N+](=O)[O-])cc2)n1 | -57.1
29 | O=C(N/N=C\c1c(O)ccc2ccccc12)c1ccc(Cn2cccn2)o1 | 9.2
30 | O=C(COC(=O)[C@H](Cc1ccccc1)N1C(=O)c2ccccc2C1=O)Nc1ccc2c(c1)OCO2 | -8.45
31 | Cc1cc(C)n2c(Br)c(CSc3nc4ccccc4s3)nc2n1 | -76.7
32 | CC1CCN(CC(=O)Nc2ccccc2C#N)CC1 | 3.06
33 | COc1ccc(OCCN(C)Cc2c(O)ccc3ccccc23)cc1 | 19
34 | Nc1[nH]nc2c1NN(c1ccc(Cl)cc1Cl)N2 | 12.4
35 | CCN(CC)c1ccc(/C=N/NC(=O)CNC(=O)c2ccc3c(c2)OCCO3)cc1 | -5.14
36 | O=C(Nc1cccc(Cl)c1)N(CCN1CCOCC1)Cc1ccccc1F | -49.6
37 | CC(C)c1ccc(NC(=O)C(c2ccccc2)N2CCN(C(=O)c3ccco3)CC2)cc1 (stereo not shown) | -69.8
38 | O=C(CSc1nc2c(sc3ccccc32)c(=O)n1CCO)NCc1ccco1 | -18.2
39 | Cc1csc(CN(C)C(=O)C2CCC(=O)N(CCCc3ccccc3)C2)n1 (stereo not shown) | -5.37
40 | O=C(Cn1cccc1C(=O)c1ccccc1)NCCCN1CCc2ccccc2C1 | -74.1
41 | COc1ccccc1CNS(=O)(=O)c1ccc(Cl)s1 | -6.4
42 | CCC1(c2ccccc2)NC(=O)N(CC(=O)Nc2cc(Cl)ccc2N2CCN(C)CC2)C1=O (stereo not shown) | -60.8
43 | CCSCc1nnc(SCC(=O)Nc2cccc(C(C)=O)c2)n1C | 11.9
